Screening results: PubChem, The Scripps Research Institute Molecular Screening Center
An excerpt weighted towards active compounds, which were near 0.84% of everything screened.
SRC3 TRFRET art – flags TR-FRET format artefacts in PPARgamma SRC-3 recruitment agonist screen; TR-FRET ratio at 8 µM; TR-FRET artefact counter-screen, PPARgamma/SRC-3 format; active compounds read high; actives 0.39% (n = 99,000); in the data active = TR-FRET ratio above about 2000
PPARg SRC-2 ag – promotes SRC-2 coactivator recruitment by human PPARgamma. P37231. PPARgamma LBD-SRC-2 recruitment, biochemical. activation, % at 8 µM. actives 0.34% (n = 200,000). AID 1032;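 also: 0% = vehicle and 100% = reference agonist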
PPARg SRC-1 ag – PPARgamma-driven SRC-1 recruitment agonism; P37231; PPARgamma-SRC-1 coactivator recruitment biochemical assay; activation, % at 8 µM; actives 0.41% (n = 200,000); AID 631; in the data active = activation above about 19%;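 also: 0% = DMSO and 100% = reference agonist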
SRC1 TRFRET art – counter-screen for PPARgamma SRC-1 recruitment agonists: TR-FRET artefact | TR-FRET detection artefact counter-screen, emission ratio; active compounds read high | TR-FRET ratio at 8 µM | actives 0.34% (n = 99,000) | AID 1051; in the data active = TR-FRET ratio above about 2300
SRC2 TRFRET art – counter-screen for PPARgamma SRC-2 recruitment agonists: TR-FRET artefact. actives 0.4% (n = 200,000). active compounds read high. TR-FRET ratio at 8 µM; in the data active = TR-FRET ratio above about 2000
PPARg SRC-3 ag – promotes SRC-3 coactivator recruitment by human PPARgamma; P37231; biochemical PPARgamma/SRC-3 coactivator recruitment assay; activation, % at 8 µM; actives 0.26% (n = 200,000); AID 731; in the data active = activation above about 23%;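 also: 0% = DMSO and 100% = reference agonist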
PPARg SRC2 ag – human PPARgamma SRC-2 recruitment agonism, confirmation; shares compounds with PPARg SRC-3 ag; biochemical SRC-2 recruitment by PPARgamma; activation, % at 8 µM; actives 52% (n = 790);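 also: 0% = vehicle alone and 100% = reference agonist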
PPARg SRC1 ag – confirmation of agonists of SRC-1 recruitment by human PPARgamma | shares compounds with PPARg SRC-3 ag | PPARgamma–SRC-1 coactivator recruitment biochemical assay | activation, % at 8 µM | actives 43% (n = 790); in the data active = activation above about 20%;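 also: 0% = vehicle wells and 100% = reference agonist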
PPARg SRC3 conf – confirmation of agonists of SRC-3 recruitment by human PPARgamma. shares compounds with PPARg SRC-3 ag. biochemical PPARgamma-SRC-3 coactivator recruitment, agonist mode. AID 1301. activation, % at 8 µM. actives 29% (n = 790); in the data active = activation above about 24%;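 also: 0% = vehicle wells and 100% = reference agonist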
Target sequence (P37231 whole entry, looked up): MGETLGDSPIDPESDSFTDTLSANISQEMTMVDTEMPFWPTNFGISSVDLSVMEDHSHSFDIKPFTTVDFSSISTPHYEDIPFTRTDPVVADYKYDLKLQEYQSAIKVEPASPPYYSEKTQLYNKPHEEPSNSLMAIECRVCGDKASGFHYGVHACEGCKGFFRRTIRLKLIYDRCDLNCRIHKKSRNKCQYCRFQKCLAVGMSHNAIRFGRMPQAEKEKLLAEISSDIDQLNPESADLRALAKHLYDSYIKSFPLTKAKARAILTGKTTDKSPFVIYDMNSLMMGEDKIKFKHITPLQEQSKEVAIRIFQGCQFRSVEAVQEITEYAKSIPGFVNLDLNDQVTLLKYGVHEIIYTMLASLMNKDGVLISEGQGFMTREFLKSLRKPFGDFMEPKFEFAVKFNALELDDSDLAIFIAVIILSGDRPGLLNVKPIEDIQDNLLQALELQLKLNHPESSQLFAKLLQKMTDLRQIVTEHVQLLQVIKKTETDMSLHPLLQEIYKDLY
Target sequence (Q9Y6Q9 whole entry, looked up): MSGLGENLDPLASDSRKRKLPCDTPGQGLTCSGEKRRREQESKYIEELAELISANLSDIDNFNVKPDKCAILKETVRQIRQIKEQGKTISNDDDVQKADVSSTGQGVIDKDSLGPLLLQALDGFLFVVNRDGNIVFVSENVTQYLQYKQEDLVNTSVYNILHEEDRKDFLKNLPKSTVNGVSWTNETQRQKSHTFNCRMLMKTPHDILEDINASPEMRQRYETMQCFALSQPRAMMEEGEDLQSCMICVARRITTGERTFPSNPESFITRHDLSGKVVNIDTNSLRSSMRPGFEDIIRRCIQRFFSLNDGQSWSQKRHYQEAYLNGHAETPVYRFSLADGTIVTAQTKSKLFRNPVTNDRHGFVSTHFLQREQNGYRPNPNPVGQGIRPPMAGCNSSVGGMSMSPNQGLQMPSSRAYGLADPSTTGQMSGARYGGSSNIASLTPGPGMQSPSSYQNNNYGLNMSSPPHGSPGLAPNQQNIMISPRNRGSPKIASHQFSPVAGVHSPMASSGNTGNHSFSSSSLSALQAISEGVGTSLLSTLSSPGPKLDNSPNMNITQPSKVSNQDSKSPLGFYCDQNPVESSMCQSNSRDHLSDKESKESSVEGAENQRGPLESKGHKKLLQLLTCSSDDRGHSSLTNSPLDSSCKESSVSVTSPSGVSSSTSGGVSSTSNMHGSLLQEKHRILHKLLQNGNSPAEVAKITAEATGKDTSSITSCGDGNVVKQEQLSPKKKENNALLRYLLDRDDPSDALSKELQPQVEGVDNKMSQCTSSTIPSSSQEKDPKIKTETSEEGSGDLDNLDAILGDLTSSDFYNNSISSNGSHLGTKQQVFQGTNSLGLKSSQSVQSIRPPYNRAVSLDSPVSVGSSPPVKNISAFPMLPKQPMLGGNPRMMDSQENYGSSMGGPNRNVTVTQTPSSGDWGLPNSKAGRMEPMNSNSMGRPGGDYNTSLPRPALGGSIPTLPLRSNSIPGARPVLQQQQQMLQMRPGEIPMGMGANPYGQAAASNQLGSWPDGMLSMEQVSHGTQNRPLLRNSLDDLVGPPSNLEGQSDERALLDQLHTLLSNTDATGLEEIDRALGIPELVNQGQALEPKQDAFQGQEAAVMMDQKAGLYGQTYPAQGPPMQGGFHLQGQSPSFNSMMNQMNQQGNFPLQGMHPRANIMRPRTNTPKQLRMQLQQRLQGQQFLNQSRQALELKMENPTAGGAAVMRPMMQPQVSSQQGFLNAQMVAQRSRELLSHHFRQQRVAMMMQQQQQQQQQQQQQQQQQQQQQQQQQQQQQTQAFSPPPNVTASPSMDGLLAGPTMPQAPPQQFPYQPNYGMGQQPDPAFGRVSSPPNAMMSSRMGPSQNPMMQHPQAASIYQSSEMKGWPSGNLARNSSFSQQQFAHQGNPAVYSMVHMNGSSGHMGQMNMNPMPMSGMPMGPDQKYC
Active calls of the source: *; · = not tested or not shown. Rule as the data show it, unless noted: active = activation above about 22%; inactive = the rest.

SMILES	SRC3 TRFRET art	PPARg SRC-2 ag	PPARg SRC-1 ag	SRC1 TRFRET art	SRC2 TRFRET art	PPARg SRC-3 ag	PPARg SRC2 ag	PPARg SRC1 ag	PPARg SRC3 conf
O=C(COC(=O)c1ccc(O)cc1)Nc1ccc(Cl)cc1	1671	5	12	1956	1680	7	·	·	·
CCC(C)NS(=O)(=O)c1ccc(S(=O)(=O)N2CC=C(c3ccc(F)cc3)CC2)cc1 (stereo unspecified)	1481	-7	-6	1418	1418	-7	·	·	·
S=c1nc(-c2cc(Cl)ccc2Cl)[nH][nH]1	2092*	27*	20	2654*	2272*	15	24*	19	17
Cc1cc2c(nc1C)CCCN2C[C@@H](C)O/N=C1/[C@H]2CCn3c(=O)n(-c4ccccc4)c(=O)n3[C@H]2[C@H](O)[C@@H]2O[C@H]12	1609	6	7	1616	1469	2	·	·	·
CC(C)CCNC(=O)CCn1c(=S)oc2ccccc21	1454	1	1	1795	1438	1	·	·	·
O=C(CSc1ncnc2c1oc1ccccc12)NCc1ccc(F)cc1	·	71*	58*	·	3344*	63*	48*	34*	29*
Cn1c(CNC(=O)c2ccco2)nnc1SCC(=O)Nc1c(F)cc(F)cc1Br	1468	-4	-6	1742	1632	-5	·	·	·
COC(=O)c1cc2c(C)c(C)c3ccccn3c-2c1C(=O)OC	·	32*	18	·	2102*	35*	7	7	4
Cn1c(=O)cc(SCC(=O)NCCCN2CCN(c3ccc(F)cc3)CC2)c2ccccc21	·	95*	97*	·	4545*	134*	51*	34*	36*
COc1ccc(S(=O)(=O)Nc2ccc3c(c2)OCO3)cc1C	·	24*	4	·	1864	19	3	-3	0
Nc1ccc(Sc2cnn(-c3ccccc3)c(=O)c2Cl)cc1	·	6	8	·	1527	-2	·	·	·
CS(=O)(=O)N1CCN(c2nc(-c3ccccc3)cs2)CC1	·	-1	4	·	1400	5	·	·	·
CS(=O)(=O)c1nc(-c2ccccc2)cc(-c2ccccc2)c1C#N	·	-2	6	·	1773	-2	·	·	·
COC(=O)c1[nH]c2cc(OC)ccc2c1N	·	14	11	·	1621	28*	17	7	10
CC(=O)Nc1cccc(NC(=O)c2cc(-c3cccnc3)nc3ccc(Br)cc23)c1	·	-5	-7	·	1508	-12	·	·	·
Fc1cccc(CSc2ncnc3c2oc2ccccc23)c1	·	45*	36*	·	2464*	42*	39*	27*	27*
COc1ccc2c(c1)[nH]c(=O)c1sc3ccccc3c12	·	7	15	·	1661	8	·	·	·
O=C(Nc1nc2c(s1)COc1ccccc1-2)c1cccs1	·	27*	19	·	2118*	15	41*	32*	28*
O=C(NCc1nc2ccccc2[nH]1)c1ccc(S(=O)(=O)N2CCOCC2)cc1	·	6	3	·	1535	1	·	·	·
Cc1ccccc1N1C(=O)CC(Sc2nnc(-c3ccccc3)o2)C1=O (stereo unspecified)	·	43*	42*	·	1855	57*	48*	36*	31*
O=C(Nc1ccc(S(=O)(=O)Nc2ncccn2)cc1)c1ccc(Br)s1	·	22*	13	·	2098*	37*	23*	12	15
COc1ccc(-c2nn(CC(=O)Nc3ccc(Cl)c(Cl)c3)c(=O)c3ccccc23)cc1	·	-3	19*	·	2357*	22	11	13	8
C/C(Sc1nnc(Cc2ccccc2)o1)=C(/O)c1ccccc1	·	-2	-3	·	1563	-1	·	·	·
Cc1cccc(NC(=O)CSc2ncnc3c2oc2ccccc23)c1	·	19	11	·	1711	14	·	·	·
CCCCOC(=O)C(C)Nc1n[nH]c(=S)[nH]c1=O (stereo unspecified)	·	21	14	·	1892	26*	27*	27*	16
SMILES	SRC3 TRFRET art	PPARg SRC-2 ag	PPARg SRC-1 ag	SRC1 TRFRET art	SRC2 TRFRET art	PPARg SRC-3 ag	PPARg SRC2 ag	PPARg SRC1 ag	PPARg SRC3 conf
Cc1cc2nc(-c3ccc(SCC(=O)Nc4ccc(S(=O)(=O)N5CCCC5)cc4)nc3)[nH]c2cc1C	3472*	39*	31*	3103*	3000*	20	79*	62*	50*
CC(=O)Nc1cccc(OCc2ccc(S(=O)(=O)Cc3ccccc3)cc2)c1	1509	1	-8	1542	1343	0	·	·	·
COc1cc(-c2nc(-c3ccccc3)c(-c3cccs3)[nH]2)cc(OC)c1OC	·	10	7	·	1650	1	·	·	·
N#Cc1ccccc1CSc1ccc(-c2nc3ccccc3[nH]2)cn1	·	33*	22*	·	1850	26*	35*	23*	22
Cn1c(=O)c2ncn(CC(=O)N/N=C/c3ccco3)c2n(C)c1=O	1549	0	6	2075	1398	2	·	·	·
S=C(Nc1ccc(Cl)c(Cl)c1)NC1CCCCC1	·	-1	-4	·	1550	-6	·	·	·
Cc1ccccc1C1C2=C(Nc3[nH]n(-c4ccccc4)c(=O)c31)c1ccccc1C2=O (stereo unspecified)	1593	5	23*	1991	1853	35*	23*	30*	35*
COCCCNC(=O)CSc1c2c(nc3ccc(Cl)cc13)CCCC2	2277*	28*	31*	2727*	1928	19	19	13	11
c1ccc2c(Nc3ccc4c(c3)OCCO4)c3c(nc2c1)CCCC3	1566	4	-6	1649	1543	0	·	·	·
Cc1cc(N2C(=O)C(O)=C(C(=O)c3ccc(C)o3)C2c2cccs2)no1 (stereo unspecified)	·	37*	35*	·	2253*	45*	19	13	13
CCN(CC)c1ccc(C=Nc2ccc(N(C)C)cc2)c(O)c1	·	78*	24*	·	2498*	98*	6	5	7
O=C(CSc1c2c(nc3cc(Cl)ccc13)CCCC2)NCCN1CCOCC1	2338*	32*	27*	2381*	2224*	19	16	13	13
CCOC(=O)CSc1nc(N)c(C(=O)Nc2ccc(N(C)C)cc2)s1	·	10	22*	·	1889	4	7	11	6
Cc1cc(N2CCOCC2)nc(-c2ccc([N+](=O)[O-])cc2)n1	·	7	8	·	1724	10	·	·	·
COc1cccc(C(=O)c2c(C)c(CCC#N)n3ccccc23)c1	1353	-5	-10	1748	1477	-3	·	·	·
CCC(=Nc1ccc(N)cc1)C1=C(O)C(C(=O)OC)C(C)(C)CC1=O (stereo unspecified)	·	23*	23*	·	1785	38*	1	4	6
